Assay results published in PubChem BioAssay (EPA / NIEHS).
Calls of active or inactive are those of the source. The calls were made as follows: active = hit-call score of the fitted dose curve at least 0.9, where 1 is the maximum; inactive = score below 0.9.

read-out: Interleukin-8 (IL8), CXCL8 (gene 3576); assay: BSK_SAg_IL8: BioMAP Diversity Plus: SAg Assay for Interleukin-8 (IL8) Biomarker Activity (AID 2283094); conditions: primary human HUVEC with PBMC; actives raise or lower the signal
Method: BSK_SAg is a cell-based, multiplexed-readout assay that uses umbilical vein endothelium and peripheral blood mononuclear cells, a human vascular primary cell co-culture, with measurements taken at 24 hours after chemical dosing in a 96-well plate.BSK_SAg_IL8 is an assay component measured in the BSK_SAg assay. It measures IL-8 antibody related to regulation of gene expression using ELISA technology.Data from the assay component BSK_SAg_IL8 was analyzed into 1 assay endpoint. This assay endpoint, BSK_SAg_IL8, was analyzed with bidirectional fitting relative to DMSO as the negative control and baseline of activity. Using a type of binding reporter, gain or loss-of-signal activity can be used to understand changes in the signaling as they relate to the gene CXCL8. Furthermore, this assay endpoint can be referred to as a primary readout, because this assay has produced multiple assay endpoints where this one serves a signaling function. To generalize the intended target to other relatable targets, this assay endpoint is annotated to the cytokine intended target family, where the subfamily is interleukins.
The levels of cell surface (or secreted, indicated by the prefix "s") biomarker endpoints were measured by ELISA. Overt cytotoxicity to cells in confluent adherent cultures (all systems other than the BT system) was assessed by measuring total protein levels using sulforhodamine B (SRB) staining in parallel cultures at the time of biomarker measurements, indicated as SRB endpoints. For proliferation assays for adherent cell types, individual cell types are cultured at sub-confluence and relative cell numbers quantified by SRB staining at time points optimized for each system (48 h: 3C and CASM3C systems; 72 h: BT and HDF3CGF systems; 96 h: SAg system). SRB was performed by staining cells with 0.1% SRB after fixation with 10% TCA and reading wells at 560 nm.Viability and proliferation of PBMC (T cells) was quantified by Alamar Blue reduction for the SAg and BT systems. For PBMC viability (referred to as PBMC Cytotoxicity within the assay endpoint names), cells were plated (75,000/well in a 96-well plate) and then chemical samples added for 1 h before addition of activators, SEB and TSST-1 (20 ng/mL final concentration each). Cells were incubated for 90 h. Then, Alamar Blue (20 uL/well) (Invitrogen, Cat DAL1100) was added for 6 h, and the plates were read with a fluorescence microplate reader at 546/580 nm (excitation/emission). For PBMC proliferation, cells were plated and activated as above but incubated for only 16 h prior to addition of Alamar Blue. Plates were read after 6 h.

outcome, inactive:
CCO[Si](CCCNC(N)=O)(OCC)OCC, CN1C(=O)CC[C@H]1c1cccnc1, O=C1c2ccccc2C(=O)N1CCc1noc(-c2ccc(CN3CCCCCC3)s2)n1, CCCC(=O)OCCC(C)C, Cc1oc2c(NC(=O)c3c(Cl)cccc3Cl)cccc2c1C(C)(C)O, c1ccc(C[n+]2cccc3ccccc32)cc1, Cc1ccc(C(C)C)cc1, CO[C@H]1/C=C/O[C@@]2(C)Oc3c(C)c(O)c4c(O)c(c(/C=N/N5CCN(C)CC5)c(O)c4c3C2=O)NC(=O)/C(C)=C\C=C\[C@H](C)[C@H](O)[C@@H](C)[C@@H](O)[C@@H](C)[C@H](OC(C)=O)[C@@H]1C, CC[C@@H]1C[C@H](N(Cc2cc(C(F)(F)F)cc(C(F)(F)F)c2)C(C)=O)c2cc(C(F)(F)F)ccc2N1C(=O)OC(C)C, O=C=NCCCCCCN=C=O, CCN(Cc1cccc(S(=O)(=O)O)c1)c1ccc(C(=C2C=CC(=[N+](CC)Cc3cccc(S(=O)(=O)O)c3)C=C2)c2ccccc2S(=O)(=O)[O-])cc1, COc1cccc([C@H](O)C2CCN(CCc3ccc(F)cc3)CC2)c1OC, CCCCCCCCOc1ccc(C(=O)c2ccccc2)c(O)c1, CC1(C)NC(=O)N(c2ccc([N+](=O)[O-])c(C(F)(F)F)c2)C1=O, O=C1CCC(C2CCCCC2)CC1, CC(O)CC(C)(C)O (stereo not given), OCCO, CCCCCCCC[Si](OCC)(OCC)OCC, COCC(C)OCC(C)OCC(C)O (stereo not given), CCCCOC(=O)c1ccc(O)cc1, CC(C)(O)c1ccc(CNC(=O)c2cccnc2Oc2ccc3nonc3c2)cc1, O=C(O)c1ccccc1-n1cc(C(=O)O)c(=O)c2cc(Nc3c(F)cc(F)cc3Cl)c(Cl)cc21, c1ccc2ccccc2c1, CCCCCCCCCC(=O)O, C[C@]12CC[C@@H]3c4ccc(O)cc4CC[C@H]3[C@@H]1CC[C@H]2O, C[C@]12CC[C@@H]3c4ccc(O)cc4CC[C@H]3[C@@H]1CCC2=O, O=c1ccc2ccccc2o1, CCCCCc1ccc(N)cc1

AC50, active:
COc1ccc2cc(S(=O)(=O)N[C@H](CC(=O)N[C@H](Cc3ccc(CN4[C@H](C)CCC[C@@H]4C)cc3)C(=O)N(C)C(C)C)c3ccc4c(c3)OCO4)ccc2c1 14.8 µM, CCCCCCCCOC(=O)c1cc(O)c(O)c(O)c1 11.5 µM, Cc1cc(F)ccc1-c1cc(N2CC[C@@H](O)[C@H]2CO)ncc1N(C)C(=O)C(C)(C)c1cc(C(F)(F)F)cc(C(F)(F)F)c1 7.96 µM, Clc1ccccc1C(c1ccccc1)(c1ccccc1)n1ccnc1 11.6 µM, CCOC(=O)O[C@H](C)OC(=O)c1ccc2c(c1)cc(C(=O)NC1CCN(C(C)C)CC1)n2Cc1cc(-c2ccc(Cl)s2)on1 6.18 µM, CN1C(=O)N(c2ccccc2Br)Cc2cnc(Nc3ccc4c(c3)OCC(CO)O4)nc21 (stereo not given) 1.62 µM, COc1cc(C(=O)NC2CCN(C)CC2)ccc1Nc1ncc2c(n1)N(C1CCCC1)CC(F)(F)C(=O)N2C 10.2 µM, CN(C[C@@H](CC[N+]12CCC(C3CCCCC3)(CC1)CC2)c1ccc(Cl)c(Cl)c1)C(=O)c1cc(C(F)(F)F)cc(C(F)(F)F)c1 13.9 µM, O=C(Nc1ccc(Cl)cc1)Nc1ccc(Cl)c(Cl)c1 2.29 µM, CC(C)(C)c1cc(/C=C2\SC(N)=NC2=O)cc(C(C)(C)C)c1O 8.74 µM, Cc1c2ccccc2c(C)c2c1ccc1ccccc12 26.4 µM, NCc1cccc(C2CCN(C(=O)c3ccc(C#Cc4ccccc4F)o3)CC2)c1 15.8 µM
